Assay results: PubChem BioAssay
Calls of active or inactive are those of the source.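 The calls were made as follows, unless noted: active = fluorescence slope after compound addition differing from the mean of all screened samples at 99.7% confidence, in either direction; inactive = the rest.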

Assays:
[1] = inhibitors of TNFa-induced NFkB p65 translocation, primary screen, imaging, HUVEC, MLSMR starter and 10KST1 sets (AID 438;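 active = inhibition above 20% together with a positive visual image hit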;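 also: compound added about 3h40 before a 20 min TNFalpha stimulation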;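 as to inhibition: signal is the nuclear over cytoplasmic p65 intensity ratio per well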); settings: HUVEC TNFa-induced p65 nuclear translocation; cell count: measured here: nuclei count (cytotoxicity indicator), at 2.08 µM; inhibition: at 2 µM, stronger effect = higher value, 0% TNFa-plus-vehicle, 100% no-TNFa wells
[2] = reduction of polyQ htt aggregates in cells – imaging, exon1htt(103Q)mCFP cells, high-content imaging, primary screen (AID 483;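 active = visual image review flags a hit and inhibition of aggregation exceeds 20%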;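 also: compound exposure lasted 3 days before fixation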;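 as to nuclei count: percent of the per-plate median nuclei count of sample wells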); settings: exon1htt(103Q)mCFP cell line, aggregate imaging, at 2 µM; inhibition of aggregation: stronger effect = higher value; nuclei count: measured here: cell count, toxicity
[3] = endothelial E-selectin expression blockers – imaging, HUVEC, immunofluorescence, MLSMR starter and 10KST1 sets, primary screen (AID 487;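 active = visually confirmed hit in the image check and inhibition above 20%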;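 as to inhibition: signal is fraction of cell area covered by stained E-selectin grains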;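 as to nuclei count: 100% = median nuclei count of all wells on the same plate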); settings: HUVEC TNFalpha-induced E-selectin immunofluorescence imaging, at 2 µM; inhibition: stronger effect = higher value; nuclei count: measured here: cell number, toxicity
[4] = molecular target: Voltage-gated potassium channel subunit beta-2 (Rattus norvegicus) (UniProt P62483); assay: inhibitors of rat Kvbeta2 reductase activity – biochemical, NADPH fluorescence, primary screen (AID 622;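 active = fluorescence slope higher than the sample average by over 3 SD, cut at about -0.22 in these data, passing the limit was not always enough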;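 also: slope of raw intensity against log time taken from 70 to 1610 s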); settings: recombinant KvBeta, 4-cyanobenzaldehyde reduction, at 10 µM, stronger effect = higher value
Sequence of Voltage-gated potassium channel subunit beta-2 (Rattus norvegicus) (P62483 whole entry, looked up): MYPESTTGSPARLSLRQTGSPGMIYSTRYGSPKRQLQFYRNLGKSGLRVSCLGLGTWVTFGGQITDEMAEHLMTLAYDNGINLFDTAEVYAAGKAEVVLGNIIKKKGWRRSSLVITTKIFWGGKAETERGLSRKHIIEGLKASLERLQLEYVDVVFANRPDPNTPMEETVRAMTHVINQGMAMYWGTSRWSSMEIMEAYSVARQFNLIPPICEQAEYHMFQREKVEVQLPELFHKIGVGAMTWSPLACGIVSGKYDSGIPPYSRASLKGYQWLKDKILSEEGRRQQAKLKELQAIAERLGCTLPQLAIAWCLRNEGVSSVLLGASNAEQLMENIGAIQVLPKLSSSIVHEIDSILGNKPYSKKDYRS

[5] = molecular target: Voltage-gated potassium channel subunit beta-2 (Rattus norvegicus) (UniProt P62483); assay: enhancers of rat Kvbeta2 NADPH turnover – biochemical, NADPH fluorescence, primary screen (AID 623;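 active = NADPH fluorescence slope more negative than the mean of all samples by about 3 SD, 99.7% confidence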;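 also: fluorescence intensity change per second fitted from 20 to 320 s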); settings: Recombinant KvBeta, NADPH fluorescence decrease slope, 10 min; at 10 µM; stronger effect = lower value
[6] = molecular target: Alpha-2C adrenergic receptor (Homo sapiens) (UniProt P18825); assay: compounds altering alpha2C-coupled GIRK flux – cell-based, HEK293 alpha2C/GIRK1/2, thallium flux, primary screen (AID 624); settings: thallium flux BTC fluorescence, at 10 µM, actives lie on both sides;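 also: slope of fluorescence ratio to pre-addition baseline per second over 15 to 24 s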
Sequence of Alpha-2C adrenergic receptor (Homo sapiens) (P18825 whole entry, looked up): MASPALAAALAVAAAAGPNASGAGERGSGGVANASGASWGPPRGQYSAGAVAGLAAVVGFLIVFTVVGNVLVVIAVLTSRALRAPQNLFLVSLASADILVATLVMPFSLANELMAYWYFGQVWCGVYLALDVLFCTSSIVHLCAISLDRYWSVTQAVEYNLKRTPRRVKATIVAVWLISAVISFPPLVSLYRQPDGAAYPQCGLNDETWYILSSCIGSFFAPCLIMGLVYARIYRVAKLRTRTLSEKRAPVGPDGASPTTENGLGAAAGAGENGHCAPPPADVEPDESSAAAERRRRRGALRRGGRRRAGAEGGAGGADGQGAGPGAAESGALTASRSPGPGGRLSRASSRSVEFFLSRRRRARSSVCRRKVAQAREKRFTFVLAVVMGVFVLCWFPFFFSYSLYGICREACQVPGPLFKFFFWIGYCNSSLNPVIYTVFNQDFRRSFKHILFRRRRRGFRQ

[7] = blockers of RIG-like receptor reporter activation – cell-based, Sendai virus stimulus, luciferase, 10K MLSCN set, TLR/RLR signaling modifier project, primary screen (AID 602276;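 active = inhibition at or above 50% at 10 µM; inactive = inhibition below 50%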;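 also: firefly luciferase from ISG56 promoter only with Renilla not read in this screen; 0% = Sendai virus plus DMSO and 100% = medium plus DMSO without virus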); settings: HEK293 RL24 IRF3 luciferase reporter, at 10 µM, stronger effect = higher value
[8] = TLR3 IRF3 reporter activation blockers – cell-based, poly I:C stimulus, luciferase, 10K MLSCN set, primary screen (AID 602277;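 active = inhibition of the reporter signal at or above 50%; inactive = inhibition below 50%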); settings: HEK293-TLR3 RL24 IRF3 luciferase reporter, at 10 µM, stronger effect = higher value

| Structure (SMILES) | cell count [1] | inhibition [1] | inhibition of aggregation [2] | nuclei count [2] [%] | inhibition [3] | nuclei count [3] [%] | fluorescence slope [4] | NADPH fluorescence slope [5] | slope [6] | inhibition [7] | inhibition [8] |
| --- | --- | --- | --- | --- | --- | --- | --- | --- | --- | --- | --- |
| Cc1ccc(CCP(=O)(O)CN2CCOCC2)cn1 | 380 | 5.9% (inactive) | -2.2% (inactive) | 100 | 4.3% (inactive) | 95.2 | -0.437 (inactive) | 3.3e-05 (inactive) | 0.00662 (inactive) | -1.89% (inactive) | 33.2% (inactive) |
| CCOC(=O)N1CCC(NC(=O)C2CCC(Cn3c(=O)[nH]c4ccccc4c3=O)CC2)CC1 (stereo not drawn) | 609 | -0.3% (inactive) | -10.3% (inactive) | 105 | -89.5% (inactive) | 101 | -0.546 (inactive) | 3.1e-05 (inactive) | 0.00617 (inactive) | 6.35% (inactive) | 20.6% (inactive) |
| C(/CCc1ccccc1)=N\n1cnnc1 | 312 | 18.4% (inactive) | -7% (inactive) | 109 | 17.1% (inactive) | 105 | -0.628 (inactive) | -5.3e-05 (inactive) | 0.00355 (inactive) | 5.76% (inactive) | 0.464% (inactive) |
| O=C(CC(CC(=O)c1ccccc1)C(=O)O)c1ccccc1 | 393 | 8.7% (inactive) | -4.6% (inactive) | 91.9 | -52.5% (inactive) | 109 | -0.525 (inactive) | -3.8e-05 (inactive) | 0.0059 (inactive) | -0.637% (inactive) | -0.177% (inactive) |
| Cc1ccc(-c2nc3cc(N)ccc3o2)cc1 | 463 | 1.1% (inactive) | 11.7% (inactive) | 101 | -58.1% (inactive) | 115 | -0.0326 (active) | -3.4e-05 (inactive) | 0.00542 (inactive) | 2.48% (inactive) | -58.1% (inactive) |
| O=C(NCCN1CCOCC1)c1ccc2c(c1)N(Cc1ccccc1F)C(=O)CS2 | 591 | 5.8% (inactive) | 6% (inactive) | 67.6 | -51.7% (inactive) | 111 | -0.456 (inactive) | -2e-06 (inactive) | 0.00607 (inactive) | 9.96% (inactive) | 22.6% (inactive) |
| CCC(=O)Nc1cc(C)c(NC(=O)C23CC4CC(CC(C4)C2)C3)cn1 | 391 | 5.2% (inactive) | 1% (inactive) | 98.8 | -11.3% (inactive) | 102 | -0.479 (inactive) | -3.3e-05 (inactive) | 0.00598 (inactive) | 1.14% (inactive) | 18.1% (inactive) |
| Cc1ccc(S(=O)(=O)CC2CSc3nnc(C)c(=O)n32)cc1 (stereo not drawn) | 432 | -3.3% (inactive) | 3.8% (inactive) | 91.3 | -36.1% (inactive) | 173 | -0.38 (inactive) | -5.3e-05 (inactive) | 0.00213 (inactive) | 12.3% (inactive) | 31.9% (inactive) |
| COc1ccc(NC(=O)c2ccco2)cc1NC(=O)c1cccs1 | 400 | 3.8% (inactive) | 4.3% (inactive) | 95.9 | 13.8% (inactive) | 92.8 | -0.421 (inactive) | 2.6e-05 (inactive) | 0.00585 (inactive) | -10.6% (inactive) | -14.2% (inactive) |
| CN(C(=O)c1ccc(S(=O)(=O)NC2CCCC2)cc1)C1CCCCC1 | 685 | 2% (inactive) | -3.6% (inactive) | 103 | -141% (inactive) | 117 | -0.455 (inactive) | 1.5e-05 (inactive) | 0.0047 (inactive) | -13.3% (inactive) | -0.726% (inactive) |
| CCCNC(=O)C1CC(=O)N(c2ccc(OCC(=O)Nc3cc(C)cc(C)c3)cc2)C1 (stereo not drawn) | 591 | -6.2% (inactive) | -2.7% (inactive) | 104 | -6.3% (inactive) | 114 | -0.562 (inactive) | -4e-05 (inactive) | 0.00634 (inactive) | -3.19% (inactive) | 27.9% (inactive) |
| O=C(NCc1ccccc1)C1CCN(S(=O)(=O)c2cccc3cccnc23)CC1 | 823 | -3% (inactive) | 19% (inactive) | 65.6 | -37.7% (inactive) | 111 | -0.57 (inactive) | 1.3e-05 (inactive) | 0.00702 (inactive) | -3.36% (inactive) | 33.1% (inactive) |
| O=C(Cn1ncc2c1-c1ccccc1OC2)Nc1ccc(Cl)cn1 | 462 | -2.9% (inactive) | -7.1% (inactive) | 114 | -55% (inactive) | 116 | -0.573 (inactive) | -3.2e-05 (inactive) | 0.00703 (inactive) | 9.19% (inactive) | 29.8% (inactive) |
| Cc1ccc(S(=O)(=O)N2CCC(C(=O)N3CCN(Cc4ccccc4)CC3)CC2)cc1 | 659 | -14% (inactive) | 19% (inactive) | 110 | -40.7% (inactive) | 106 | -0.518 (inactive) | -1.5e-05 (inactive) | 0.0064 (inactive) | 8.56% (inactive) | 16.4% (inactive) |
| COC(=O)[C@H](CCSC)NC(=O)Nc1cc(C)ccc1C | 476 | -7.4% (inactive) | 7.6% (inactive) | 90.6 | -5.7% (inactive) | 86.5 | -0.616 (inactive) | -3.2e-05 (inactive) | 0.00712 (inactive) | 11.7% (inactive) | 31% (inactive) |
| COc1cc(Cn2c(-c3nonc3N)nc3ccccc32)ccc1C | 329 | -1.5% (inactive) | -18.3% (inactive) | 65 | -20.1% (inactive) | 99.4 | -0.591 (inactive) | -1.7e-05 (inactive) | 0.00556 (inactive) | 29.4% (inactive) | 53.2% (active) |
| CC(=O)Nc1ccc(S(=O)(=O)N2CCN(c3cc(C)nc4ccccc34)CC2)cc1 | 730 | -9.1% (inactive) | 35.3% (inactive) | 123 | -87.3% (inactive) | 120 | -0.31 (inactive) | -7.9e-05 (inactive) | 0.00466 (inactive) | 5.87% (inactive) | 13.2% (inactive) |
| CO/C([O-])=N/c1c[n+](-c2ccc(C)cc2)no1 | 711 | -18.1% (inactive) | -9.2% (inactive) | 104 | -3.6% (inactive) | 113 | -0.471 (inactive) | -4.7e-05 (inactive) | 0.00685 (inactive) | -8.44% (inactive) | -40% (inactive) |
| COc1ccc(-c2noc(-c3ccccc3C(=O)Nc3cccnc3)n2)cc1 | 218 | 6.7% (inactive) | 0.1% (inactive) | 87.6 | -54.7% (inactive) | 95.3 | -0.601 (inactive) | 1.8e-05 (inactive) | 0.00583 (inactive) | 12.1% (inactive) | 12.9% (inactive) |
| c1cc(C(c2nnnn2C2CCCC2)N2CCOCC2)ccn1 (stereo not drawn) | 392 | -7.3% (inactive) | 27.3% (inactive) | 78.3 | 38.6% (inactive) | 97.3 | -0.522 (inactive) | 2.4e-05 (inactive) | 0.00524 (inactive) | 18.3% (inactive) | 21.2% (inactive) |
| O=C(c1ccc(Br)cc1)N1CCN(S(=O)(=O)c2ccccc2)CC1 | 556 | -5.1% (inactive) | 3.3% (inactive) | 66.6 | -43.3% (inactive) | 106 | -0.588 (inactive) | -9.2e-07 (inactive) | 0.00631 (inactive) | -3.58% (inactive) | 20% (inactive) |
| O=C1c2ccccc2-c2ccc(C(=O)N3CCOCC3)cc21 | 623 | -4.1% (inactive) | -6.2% (inactive) | 81.1 | -103% (inactive) | 101 | -0.235 (inactive) | -1.8e-05 (inactive) | 0.00393 (inactive) | 5.8% (inactive) | -1.97% (inactive) |
| CC1CCN(c2oc(-c3cccc4ccccc34)nc2C#N)CC1 | 610 | -8.2% (inactive) | 1.2% (inactive) | 102 | -112% (inactive) | 101 | -0.0453 (active) | -6.6e-07 (inactive) | 0.00364 (inactive) | -40.5% (inactive) | -95.3% (inactive) |
| Cc1ccc(Cn2c(=O)c3ccccc3n3c(CCC(=O)O)nnc23)cc1 | 681 | -13.4% (inactive) | -2.1% (inactive) | 90 | -55.9% (inactive) | 116 | -0.554 (inactive) | 1.7e-05 (inactive) | 0.00669 (inactive) | 0.88% (inactive) | 12.6% (inactive) |
| Cn1c(=O)[nH]c(=O)c2c1nc(NCCCn1ccnc1)n2Cc1ccccc1 | 433 | 0.3% (inactive) | -7.8% (inactive) | 130 | -46.4% (inactive) | 119 | -0.603 (inactive) | -3.4e-05 (inactive) | 0.00342 (inactive) | -9.45% (inactive) | -6.06% (inactive) |
| CC1=NC(Nc2nc(C)c3ccccc3n2)=NC(C)(C)C1 | 391 | 1.5% (inactive) | -1.8% (inactive) | 94 | -13% (inactive) | 111 | -0.462 (inactive) | 6.6e-05 (inactive) | 0.00711 (inactive) | 3.86% (inactive) | 1.48% (inactive) |
| CC(NS(=O)(=O)c1ccc(OCC(=O)N2CCOCC2)c(Cl)c1)c1ccccc1 (stereo not drawn) | 338 | -6.5% (inactive) | 0.2% (inactive) | 104 | -51.1% (inactive) | 76.7 | -0.409 (inactive) | -3.1e-05 (inactive) | 0.00508 (inactive) | 18.7% (inactive) | 12.4% (inactive) |
| COC(=O)c1ccc(C2C(C#N)=C(N)Oc3cc(C)n(C)c(=O)c32)cc1 (stereo not drawn) | 551 | -11.1% (inactive) | 0.4% (inactive) | 111 | -1.7% (inactive) | 111 | -0.499 (inactive) | -4.1e-05 (inactive) | 0.00425 (inactive) | 9.77% (inactive) | 6% (inactive) |
